# Values joined by “and” are separate entries in the source; they are usually repeats but may differ in a detail not shown here. Equal values may be shown once. Inconclusive results are not listed. Active and inactive are the calls of the source. Rule as the data show it, unless noted: active = inhibition above about 80%; inactive = the rest.
# Legend:
# [1] = growth inhibition of DIPG glioma cells, dose response, cell-based, SU-DIPG-IV, MIPE4.0, CellTiter-Glo, qHTS (AID 1347063; cut-off not given, nearly all actives have AC50 up to about 30 µM;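 also: compound exposure lasted 48 hours before the viability readout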); conditions: SU-DIPG-IV viability, CellTiter-Glo ATP luminescence
# [2] = growth inhibition of DIPG glioma cells, dose response, cell-based, SU-DIPG-XIII, MIPE5.0, CellTiter-Glo, qHTS (AID 1347064; cut-off not given, nearly all actives have AC50 up to about 23 µM); conditions: SU-DIPG-XIII viability, CellTiter-Glo ATP luminescence
# [3] = modifiers of HSF1 nuclear foci, imaging, Selleck Cancer Library (AID 1347162; in the data active = plate-normalised HSF1 focus index below about 0.46); conditions: human cells, at 10 µM; SSMD: measured here: HSF1 foci SSMD mean; cell count: measured here: cell number; plate-normalised HSF1 focus index: stronger effect = lower value
# [4] = LFS_MB_1R medulloblastoma cell growth inhibition, synergistic combos for chromothripsis tumors, cisplatin or BGB combos (AID 1671452); conditions: LFS_MB_1R medulloblastoma cells, stronger effect = higher value;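 also: cells exposed for 96 hours before readout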
# [5] = CRL2098 osteosarcoma cell growth inhibition, synergistic combos for chromothripsis tumors, BGB or cisplatin IC20 combos (AID 1671454); conditions: CRL2098 osteosarcoma cells, drug combinations, stronger effect = higher value;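 also: cells exposed for 96 h before readout; 0% = vehicle DMSO and 100% = killing by high DMSO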
# [6] = HD-MB03 medulloblastoma cell growth inhibition, synergistic combos for chromothripsis tumors, BGB or cisplatin IC20 combos (AID 1671455; in the data active = inhibition above about 83%;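 also: 0% = vehicle DMSO and 100% = high DMSO as cytotoxic control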); conditions: HD-MB03 medulloblastoma cells, stronger effect = higher value
# [7] = UWB1.289 ovarian carcinoma cell growth inhibition, synergistic combos for chromothripsis tumors, BGB or cisplatin combos (AID 1671456); conditions: UWB1.289 ovarian carcinoma cells, stronger effect = higher value;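 also: cells exposed to compound for four days; 0% = vehicle DMSO and 100% = killing by high DMSO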
# [8] = LFS_MB_2R medulloblastoma cell growth inhibition, synergistic combos for chromothripsis tumors, cisplatin combos (AID 1671457); conditions: LFS_MB_2R medulloblastoma cells, stronger effect = higher value;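 also: cells exposed to compound for four days before readout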
# [9] = MDA-MB-436 breast carcinoma cell growth inhibition, synergistic combos for chromothripsis tumors, BGB or cisplatin combos (AID 1671458; call rule not given here;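 also: cells exposed for 96 hours; 0% = vehicle DMSO and 100% = killing by high DMSO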); conditions: MDA-MB-436 breast carcinoma growth inhibition, drug combinations, stronger effect = higher value
# [10] = UWB1.289_BRCA1 ovarian cancer growth, cell-based, BGB or cisplatin combinations (AID 1671459); conditions: UWB1.289 BRCA1 ovarian carcinoma, drug combinations, stronger effect = higher value
# [11] = human astrocyte viability loss, single and combined drugs, cytotoxicity control for chromothriptic childhood tumor combination screen, cell-based, BGB or cisplatin IC20 combos (AID 1671460); conditions: Human astrocytes, drug combinations, stronger effect = higher value;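 also: cells exposed to compounds for 96 hours before viability readout; 0% = vehicle and 100% = killing control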
# [12] = growth inhibition of BT084 medulloblastoma cells, cell-based, ICGC_MB145, cisplatin and BGB IC40 combos (AID 1671461); conditions: drug combinations, stronger effect = higher value;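 also: cells exposed to drugs for 96 hours; 0% = vehicle DMSO and 100% = high DMSO full killing control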
# [13] = growth inhibition of RCMB18 medulloblastoma cells, cell-based, cisplatin and BGB IC40 combos (AID 1671462); conditions: stronger effect = higher value;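 also: cells exposed to compound for four days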
# [14] = growth inhibition of CRL1545 osteosarcoma cells, cell-based, cisplatin and BGB IC20 combos (AID 1671464); conditions: stronger effect = higher value;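 also: cells exposed to compound for 96 hours before readout; 0% = vehicle DMSO and 100% = high DMSO killing control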
# [15] = inhibitors of Cryptococcus chitosan production, flow cytometry, Cibacron Brilliant Red staining (AID 1347148; call rule not given here;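 also: compound exposure lasted three days at 37 degrees C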); conditions: Cryptococcus neoformans chitosan, stronger effect = lower value; at 10 µM unless noted
# [16] = protection against mutant huntingtin cytotoxicity, PC12 cells, LDH release (AID 1610); conditions: PC12 mutant huntingtin toxicity, final LDH at 4 uM, stronger effect = lower value
# [17] = system: Neuropilin-2 / VEGF-C interaction (human); assay: inhibitors of NRP2–VEGF-C binding, biochemical, microplate binding format, z-score (AID 743281; call rule not given here); conditions: microplate NRP2/VEGF-C binding assay; stronger effect = lower value
# [18] = measured here: combination with cisplatin, at 0.5 µM
# [19] = measured here: combination with cisplatin, at 5 µM
structure (smiles),measurement,setting,value
O=P1(N(CCCl)CCCl)NCCCO1 (configuration not stated),outcome,[1],inactive
same,outcome,[2],inactive
same,SSMD,[3],1.32
same,cell count,[3],7410
same,plate-normalised HSF1 focus index,[3],1.05 (inactive)
same,inhibition,[4]; at 0.5 µM,-27.2% (inactive) and -18.7% (inactive)
same,inhibition,"[4]; measured here: combination with BGB IC40, at 0.05 µM",-28.1% and -17.9%
same,inhibition,[4]; [18],-62% and -22.2%
same,inhibition,[4]; [19],-58.8% and -8.04%
same,inhibition,[5]; at 0.5 µM,-64.7% (inactive) and -26.3% (inactive)
same,inhibition,"[5]; measured here: combination with BGB at IC20, at 0.5 µM",-52.1% and -36.9%
same,inhibition,"[5]; measured here: combination with cisplatin at IC20, at 0.5 µM",-105% and -14.6%
same,inhibition,[6]; at 0.5 µM,-15.6% (inactive) and -8.72% (inactive)
same,inhibition,"[6]; measured here: combo with BGB at IC20, at 0.5 µM",-13.1% and -5.67%
same,inhibition,"[6]; measured here: combo with cisplatin at IC20, at 0.5 µM",-23.9% and -12.6%
same,inhibition,[7]; at 0.5 µM,-11% (inactive) and -0.72% (inactive)
same,inhibition,"[7]; measured here: inhibition with BGB combination, at 0.05 µM",0.467% and -11.6%
same,inhibition,"[7]; measured here: inhibition with cisplatin combination, at 0.05 µM",-17.5% and -3.57%
same,inhibition,[8]; at 0.5 µM,-8.87% (inactive) and -10.9% (inactive)
same,inhibition,[8]; [18],-12.2% and -3.73%
same,inhibition,[8]; [19],-12% and -15.2%
same,inhibition,[9]; at 0.5 µM,-6.84% (inactive) and -18.8% (inactive)
same,inhibition,"[9]; measured here: BGB combination, at 0.5 µM",-4.29% and -16.7%
same,inhibition,"[9]; measured here: BGB combination, at 5 µM",-11.8% and -7.83%
same,inhibition,"[9]; measured here: cisplatin combination, at 0.5 µM",-1.92% and -34.6%
same,inhibition,"[9]; measured here: cisplatin combination, at 5 µM",-42.1% and -18.1%
same,inhibition,"[10]; BGB combination, concentration series, at 5 µM",-8.88% and 6.63%
same,inhibition,[10]; at 0.5 µM,-10.4% (inactive) and -3.19% (inactive)
same,inhibition,"[10]; cisplatin combination, concentration series, at 5 µM",-43.5% and 10.9%
same,inhibition,[11]; at 0.5 µM,1.59% (inactive) and 8.63% (inactive)
same,inhibition,"[11]; measured here: combo with BGB IC20, at 0.5 µM",0.13% and 3.09%
same,inhibition,"[11]; measured here: combo with cisplatin IC20, at 0.5 µM",6.54% and 14.4%
same,inhibition,[12]; at 0.5 µM,-9.95% (inactive) and -11.7% (inactive)
same,inhibition,"[12]; cisplatin combination, at 0.5 µM",-36.8% and -12%
same,inhibition,"[12]; cisplatin combination, at 5 µM",-1.57% and -57.3%
same,inhibition,"[12]; measured here: BGB IC40 combination 0.05 uM, at 0.05 µM",-19.2% and 1.38%
same,inhibition,"[12]; single agent, at 5 µM",-9.56% and -21.4%
same,inhibition,[13]; at 0.5 µM,-4.96% (inactive) and -6.79% (inactive)
same,inhibition,"[13]; cisplatin combo, at 5 µM",-39% and 8.55%
same,inhibition,"[13]; measured here: BGB IC40 combination, at 0.05 µM",-12.6% and 10%
same,inhibition,[13]; [18],-20.8% and 7.02%
same,inhibition,"[13]; single agent, at 5 µM",-6.86% and -4.77%
same,inhibition,[14]; at 0.5 µM,-20.8% (inactive) and -21.4% (inactive)
same,inhibition,"[14]; measured here: with BGB IC20 combination, at 0.5 µM",-33.7% and 3.63%
same,inhibition,"[14]; measured here: with cisplatin IC20 combination, at 0.5 µM",-16.2% and -34%
same,inhibition,"[14]; single agent, at 0.05 µM",-25% and -2.49%
same,inhibition,"[14]; single agent, at 5 µM",10.9% and -41%
N[C@@H]1C[C@H]1c1ccccc1,outcome,[1],inactive
same,outcome,[2],inactive
C[C@@H]1O[C@@H](O[C@H]2C[C@@H](O)[C@]3(CO)[C@H]4[C@H](O)C[C@]5(C)[C@@H](C6=CC(=O)OC6)CC[C@]5(O)[C@@H]4CC[C@]3(O)C2)[C@H](O)[C@H](O)[C@H]1O,AC50,[1],0.0148 µM (active)
same,fold fluorescence,[15],4.64 [at 85.5 µM] (inactive)
CC[n+]1c(-c2ccccc2)c2cc(N)ccc2c2ccc(N)cc21,normalised LDH release,[16],0.673
CN1CCN(C(=O)O[C@H]2c3nccnc3C(=O)N2c2ccc(Cl)cn2)CC1,outcome,[1],inactive
CCC(COC(=O)c1cc(OC)c(OC)c(OC)c1)(c1ccccc1)N(C)C (configuration not stated),z-score,[17],-1.07 (inactive)
NC(=O)OCCCc1ccccc1,z-score,[17],-0.636 (inactive)
NN=C(N)N,outcome,[2],inactive
CN1C(=O)COc2c(C(=O)NC3CN4CCC3CC4)cc(Cl)cc21 (configuration not stated),z-score,[17],0.29 (inactive)
same,outcome,[1],inactive
same,outcome,[2],inactive
C#CCN(C)[C@H](C)Cc1ccccc1,z-score,[17],-0.865 (inactive)
same,outcome,[1],inactive
same,outcome,[2],inactive
O=C(O)C(Cl)Cl,z-score,[17],0.208 (inactive)
COc1ccc(C(=O)N2CCCC2=O)cc1,outcome,[1],inactive
CC(C)c1cccc(C(C)C)c1O,outcome,[1],inactive
same,outcome,[2],inactive
COc1cccc([C@@]2(O)CCCC[C@@H]2CN(C)C)c1,z-score,[17],0.404 (inactive)
COc1cc(N)c(Cl)cc1C(=O)NC1CN2CCC1CC2 (configuration not stated),z-score,[17],-0.38 (inactive)
CC1(C)C(C=C(Cl)Cl)C1C(=O)OC(C#N)c1cccc(Oc2ccccc2)c1 (configuration not stated),fold fluorescence,[15],4.81 [at 120.1 µM] (inactive)
C=C1C[C@@H]2[C@H](CC[C@]3(C)C(=O)CC[C@@H]23)[C@@]2(C)C=CC(=O)C=C12,outcome,[2],inactive
same,SSMD,[3],1.72
same,cell count,[3],6870
same,plate-normalised HSF1 focus index,[3],1.09 (inactive)
Nc1ccncc1,fold fluorescence,[15],3.69 [at 531.3 µM] (inactive)
CNCC(O)c1ccc(O)cc1 (configuration not stated),z-score,[17],-0.502 (inactive)
same,outcome,[1],inactive
same,outcome,[2],inactive

# Reference: PubChem BioAssay
